Shiga inhibitor: A qHTS for Small Molecule Inhibitors of Shiga Toxin; Vero cells, Shiga toxin protein synthesis inhibition reporter; inhibition, % at 38.7 µM; hit rate 9.2% among 290,000; in the data active means inhibition mostly above about 28%, no sharp cut-off; inactive means mostly below about 43%; further: 0% is about no effect
Pf growth 96h: Primary qHTS for delayed death inhibitors of the malarial parasite plastid, 96 hour incubation | AID 504834, 2011 | hit rate 6.9% among 320,000 | P. falciparum luciferase reporter growth, 96 h | Potency, µM (highest dose often 28.7 µM), for inactives: at the highest dose activity change, negative = inhibition, actives largely listed as inhibitors; further: potency means the concentration at half of the fitted maximal effect; on the % scale 0 is the no-effect control and ±100 the full control effect
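P. falciparum expressing integrated firefly luciferase grown in erythrocytes (2% hematocrit, 0.05% parasitemia final) with compounds for 96 hours at 37 C, 5% CO2. Growth inhibition read as loss of luminescence after adding luciferase detection reagent.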
Cycloheximide cs: Cycloheximide Counterscreen for Small Molecule Inhibitors of Shiga Toxin; hit rate 12% among 300,000; cell reporter, cycloheximide protein synthesis inhibition counterscreen; AID 2314, 2010; max response, %; in the data active means max response mostly above about 13%, no sharp cut-off; inactive means mostly below about 14%; further: read at 38.3 µM for the half of the compounds with a filed dose; 0% is about no effect
NS1 function inh: qHTS Assay for Inhibitors of Influenza NS1 Protein Function. Potency, µM (titrated, usually from 46.1 µM), for inactives: at the highest dose activity, positive = more growth. hit rate 0.4% among 270,000; calls by dose curve; further: potency means the concentration at half of the fitted maximal effect; actives are rising curves; nearly all actives have a fitted effect of over 50% in size
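S. cerevisiae expressing influenza A NS1, grown in glucose, washed, then diluted 1:100 into pH 6.0 -URA galactose medium with 23 nl compound. Growth recovery read as OD600; NS1-free strain serves as control.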
Pf growth 48h: Primary qHTS for delayed death inhibitors of the malarial parasite plastid, 48 hour incubation; hit rate 5.9% among 310,000; Potency, µM (titrated, usually from 28.7 µM), without a hit: top-dose activity change, negative = inhibition, usual class: inhibitors; P. falciparum luciferase growth in erythrocytes, 48 h; further: potency means the concentration at half of the fitted maximal effect; on the % scale 0 is the no-effect control and ±100 the full control effect
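Here the parasites carry a stable luciferase gene and grow inside erythrocytes in Albumax-based RPMI medium with compound for one erythrocytic cycle. Activity is scored as loss of luminescent signal.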
* marks the source's active call; other numbers are inactive results; ? = inconclusive; · = no result shown; [ ] = remark or other dose. This is a sample that favours compounds with a hit; in the whole collection about 21% have one here. Unless noted, the call rests on the fitted dose curve; in most records, active means well fitted inhibition curve with a large enough effect; inconclusive means small, poorly fitted or top-dose-only effect, or another doubt; inactive means no such curve, though single readings can be large or run the other way.

SMILES	Shiga inhibitor	Pf growth 96h	Cycloheximide cs	NS1 function inh	Pf growth 48h
COc1ccc(-n2c(SCC(N)=O)nc3sc4c(c3c2=O)CCN(C)C4)cc1	0	2.1µM*	5	24%	?
N#Cc1ccccc1OCC(=O)OCC(=O)Nc1ccc2c(c1)OCO2	·	7%	·	·	-6%
O=S(=O)(c1ccc(Cl)cc1)N1CCC2(CC1)OCCN2S(=O)(=O)c1cccs1	·	?	·	·	13µM*
COc1ccc([C@H]2CC(=O)C=C(c3ccc(CNC(=O)OC(C)(C)C)cc3)C2)cc1	·	5.9µM*	·	·	12µM*
C=CCn1c(SCC(=O)c2cc(C)n(CC3CCCO3)c2C)nnc1-c1ccccc1 (stereo unspecified)	23	9.3µM*	8	0%	?
CCCc1nn(C)c(C(=O)Nc2cccc(Cl)c2)c1Cl	66*	198%	50*	-11%	137%
O=C(CCCOc1ccccc1)N1CCN(c2ccccn2)CC1	115*	?	27*	-15%	176%
COC(=O)N/N=C/C1=CCC2CC1C2(C)C (stereo unspecified)	10	30%	6	-3%	5%
CCCc1cc(C(=O)NC2CCCC2)no1	86*	-33%	41*	-15%	120%
COc1ccc(-c2nc(CNS(=O)(=O)c3ccc(OC)c(OC)c3)cs2)cc1	14	-15%	-3	3%	-10%
COc1ccc(S(=O)(=O)N2CCOCC2)cc1NC(=O)Cc1c(Cl)cccc1Cl	-6	8.3µM*	-4	4%	?
O=C(NCCCN1CCOCC1)c1cc(-c2ccc(O)cc2)on1	19	-22%	2	6%	2%
COc1ccc(/C(C)=N/N2C(=O)c3ccccc3NC2c2ccc(O)c(OC)c2)cc1 (stereo unspecified)	33*	11%	14*	1%	66%
O=C(O)CCC(=O)N1CCc2cc(S(=O)(=O)N3CCN(c4ccc(F)cc4)CC3)ccc21	-19	15µM*	-1	-47%	·
NC(=O)c1cnn(-c2cccc(Cl)c2)c1N	11	15%	7	-3%	-11%
Cc1ccc(CC(=O)N2CCN(c3ccccc3F)CC2)cc1	56	?	13*	-35%	4%
CCN(CC)c1ccc(C=C2C(=O)N(C)C(=S)N(C)C2=O)o1	15	19%	-1	6%	34%
Cc1cc2c(s1)c1cnn(Cc3ccccc3F)c(=O)c1n2Cc1ccccc1F	7	·	15	·	·
O=C(O)c1ccc2c3n(nc2c1)-c1ccc(Cl)cc1CO3	54*	176%	42*	-6%	370%
Cc1ccccc1NC(=O)C1CCCN1C(=O)NC1CCCCC1 (stereo unspecified)	-8	3%	-3	2%	0%
COc1ccccc1C(=O)Nc1cccc(S(=O)(=O)N2CCCC2)c1	-12	-17%	-1	11%	-2%
Cc1cccnc1CNC(=O)C1CCC(=O)N(CCc2cccc(F)c2)C1 (stereo unspecified)	-25	-1%	15	14%	7%
CCOC(=O)C1=C(CN2CC(C)CC(C)C2)NC(=O)NC1c1ccc2c(c1)OCO2 (stereo unspecified)	-15	-20%	-2	·	?
Cc1cc(NC(=O)CSc2nnc(-c3cccnc3)n2Cc2ccccc2)no1	-11	-6%	1	·	7%
Cc1ccccc1-n1nc(-c2cccnc2)cc1C(=O)N/N=C/c1ccncc1	-8	-3%	1	·	2%
SMILES	Shiga inhibitor	Pf growth 96h	Cycloheximide cs	NS1 function inh	Pf growth 48h
CCOC(=O)c1[nH]c(=O)[nH]c1COC(=O)c1cc2ccccc2o1	-13	-17%	-2	5%	2%
c1ccc(CCn2nnc3ccccc32)cc1	189*	104%	50*	1%	92%
COc1ccc2occ(C(=O)c3cccs3)c2c1	96*	299%	40*	-91%	·
O=C(Nc1ccc2c(c1)OCO2)c1ccc2nc[nH]c2c1	68*	40%	52*	16%	·
CCOc1ccc(Nc2nc3c(c(=O)[nH]2)CCC3)cc1	-7	?	-4	-14%	?
Clc1cccc(N/N=C/c2ccncc2)c1	20	-20%	31*	-23%	2.6µM*
O=C(Nc1cnccn1)Nc1ccccc1F	20	26%	13	-14%	36%
O=C(Cc1sc(Nc2ccccc2)nc1-c1ccccc1)NCc1ccccn1	53*	-6%	39*	·	13%
O=C(CSc1nc2ccccc2c(=O)n1-c1ccc(F)c(Cl)c1)Nc1cccc(S(=O)(=O)N2CCOCC2)c1	17	4.1µM*	-5	?	?
CCCCn1cnc2c([nH]c3ccccc32)c1=O	20	1%	-1	-17%	3%
O=C(N/N=C1\NC(=O)C(CO)(CO)S1)c1ccccc1	-3	20%	0	3%	-11%
Cc1c(Cl)cccc1N/C(SCC(=O)N1CCCCCC1)=C(/C#N)c1nc2ccccc2s1	-2	1.5µM*	-2	14%	2.1µM*
CC1(C)Cc2cccc(OCC(=O)OCC(=O)NCc3ccccc3)c2O1	-6	-4%	-1	-17%	5%
Cc1ccc(-n2ncc3c(NNC(=O)c4cccs4)ncnc32)cc1	24	?	7	·	19%
Cc1nn(-c2ccccc2)c(NC(=O)NS(=O)(=O)c2ccc(Cl)cc2)c1C#N	-4	·	-8	·	·
COC(=O)C1=C(C)N(Cc2ccccc2)C(=S)N[C@H]1c1cccc(F)c1	-3	?	-3	-66%	?
C=CCn1c(O)c(N=NC(=S)Nc2cccc(C)c2)c2ccccc21	32	-23%	5	?	1.9µM*
CCc1nnc(NC(=O)CN2C(=O)CCC2=O)s1	-3	11%	-3	6%	5%
COc1cccc([C@@H]2Oc3ccc(OC)cc3C(=O)[C@H]2OC(=O)NCc2ccc3c(c2)OCO3)c1	84*	-104%	64*	2%	?
O=C(O)/C=C\C(=O)Nc1cccc(NC(=O)c2ccccc2)c1	52	13%	22*	7%	17%
CCNc1nc(NC(C)CC)nc(Oc2ccc(=O)[nH]n2)n1 (stereo unspecified)	-16	·	1	0%	8%
CCCCC1CCC(C(=O)N(CCOC)c2c(N)n(CCCC)c(=O)[nH]c2=O)CC1 (stereo unspecified)	·	10%	·	·	?
CC(C)=C1SC(N2CCN(c3cccc(Cl)c3)CC2)=NC1=O	2	-4%	0	-7%	5%
CCOC(=O)c1c(CN2CCCCC2)n(C)c2ccc(OC)c(S(=O)(=O)c3ccccc3)c12	-15	7.4µM*	3	-15%	10µM*
CN(c1ccccc1)S(=O)(=O)c1cccc(NC(=O)c2cccc(C#N)c2)c1	·	?	·	·	13µM*
Cc1ccc(C(=O)N/C(=C\c2ccc(Cl)cc2)C(=O)NCC2CCCO2)cc1 (stereo unspecified)	-6	16%	0	10%	9%
COC(=O)N1[C@H](Cc2ccccc2)C=C[C@]1(C)C(=O)NCc1ccccn1	-5	-9%	0	2%	29%
